Sampled rows, rich in hits. Any-hit rate of the full collection: about 12%.
JMJD2A Tudor inh: JMJD2A Tudor domain (human) inhibition | O75164 | AlphaScreen JMJD2A-Tudor / H3K4me3 peptide binding | Potency, µM (titrated, usually from 114 µM), for the others: top-dose activity change, negative = inhibition, most hits filed as inhibitors | 390,000 tested, 4.4% active; further: on the % scale 0 is the no-effect control and ±100 the full control effect; nearly all actives have a fitted effect of over 50% in size
Sfp PPTase inh: blocks B. subtilis Sfp PPTase activity; Q9F4F7; Biochemical Sfp PPTase activity, qHTS; Potency, µM, for the others: largest response in the series, negative = inhibition, hits mostly inhibitors; 310,000 tested, 3.5% active; AID 1490;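 further: the enzyme is Sfp with the accession as filed and its product quenches rhodamine fluorescence; 0% = enzyme reaction without inhibitor and -100% = no enzyme wells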
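Compounds were incubated with enzyme (final 15 nM) for 15 min at room temperature before substrate addition started the reaction. Fluorescence at 525 nm excitation, 598 nm emission was recorded immediately and after 30 minutes.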
G9a block: blocks human histone lysine methyltransferase G9a; G9a H3K9 monomethylation, AlphaScreen, 2 h; Potency, µM (doses to about 102 µM), for the others: at the top dose activity, negative = inhibition, hits mostly inhibitors; 350,000 tested, 8.8% active; Q96KQ7; AID 504332; further: on the % scale 0 is the no-effect control and ±100 the full control effect; nearly all actives have a fitted effect of over 75% in size
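Readings reflect AlphaScreen signal from monomethyl-H3K9 antibody detection. HMT at 20 nM; substrate b-H3K9 500 nM; cofactor SAM 20 uM; 2 h RT reaction; compounds tested as titrations in qHTS with 15 min preincubation.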
BAZ2B block: blocks human BAZ2B; Q9UIF8; AlphaScreen BAZ2B-H3K14Ac peptide displacement; Potency, µM (highest dose often 114 µM), without a hit: at the top dose activity change, negative = inhibition, hits mostly inhibitors; 360,000 tested, 4.4% active; further: on the % scale 0 is the no-effect control and ±100 the full control effect; nearly all actives have a fitted effect of over 60% in size
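Complex of BAZ2B and biotin-H3K14Ac (50 nM apiece) forms over 30 min at RT, then faces library compounds up to 110 uM for another 30 min; AlphaScreen beads added, 20 min dark incubation, luminescence read.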
HP1b chromo inh: HP1-beta chromodomain-methylated histone interaction inhibition. P83916. AlphaScreen HP1-beta / biotin-H3K9me3 peptide binding. Potency, µM (highest dose often 114 µM), for the others: at the top dose activity change, negative = inhibition, hits mostly inhibitors. 390,000 tested, 0.56% active. AID 540317; further: nearly all actives have a fitted effect of over 70% in size
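AlphaScreen: HP1-beta (50 nM) preformed 30 min with biotin-H3(1-18)K9me3 peptide (50 nM) in PBS pH 7.4, 0.01% Tween-20. Compound added for 30 min at RT, then streptavidin donor/nickel chelate acceptor beads (10 ug/mL) for 30 min.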
Numbers without * were called inactive; ? = inconclusive; . = no result given; ! = not active in a repeat; [ ] = dose if it differs, or a comment. The call rests on the fitted dose curve; in most records, active means well fitted curve in the direction sought with a large enough effect; inconclusive means small, poorly fitted or top-dose-only effect, or another doubt; inactive means no such curve, though single readings can be large; an effect the other way counts as inactive or inconclusive. Potency means the concentration at half of the fitted maximal effect.

SMILES | JMJD2A Tudor inh | Sfp PPTase inh | G9a block | BAZ2B block | HP1b chromo inh
CC(=O)c1ccc(OC(C)C)c(Cc2c(O)[nH]c(=S)[nH]c2=O)c1 | 0.3% | 22.4µM* | . | -12.5% | 26.2%
CC(CO)NC(=O)C1C=C2c3cccc4[nH]cc(c34)C[C@H]2N(C)C1 (some centres undefined) | . | 22.9% | -30.8%[2.33 µM] | . | .
O=C1NC(=O)N(c2ccccc2)C(=O)/C1=C\c1ccc([N+](=O)[O-])s1 | 22.4µM* | 12.6µM* | 8.91µM* | 35.5µM* | 15.8µM*
Cc1cccc(C(=O)Nc2ccc(Cl)cc2C(=O)c2ccccc2)c1 | 0.0% | -2.5% | -16.5%[59 µM] | -0.9% | 23.1%
Cc1ccc(N=Nc2cc(C)ccc2N)cc1 | ? | -7.8% | . | 7.94µM* | ?
O=C1Nc2ccccc2/C1=C/c1nc2ccccc2c(=O)n1-c1ccc(O)cc1 | -26.0% | ? | . | 39.8µM* | -21.8%
CCOc1ccc(C(C)=O)cc1Cc1c(O)[nH]c(=S)[nH]c1=O | 89.1µM* | 44.7µM* | . | 4.4% | ?
COc1ccc(-n2c(/C=C3\C(=O)Nc4ccccc43)nc3ccccc3c2=O)cc1 | 1.4% | 9.7% | -2.5% | 2.3% | -1.4%
CCc1nnc(NC(=O)CSc2ccc(-c3ccco3)nn2)s1 | 9.1% | 28.2µM* | 22.4µM* | 50.1µM* | 16.5%
Nc1cccc2c1Cc1cc([N+](=O)[O-])ccc1-2 | 2.7% | . | . | . | 16.3%
COc1ccc(/C=C2\C(=O)NC(=O)N(CCC3=CCCCC3)C2=O)c(OC)c1 | -42.1% | 56.2µM* | 11.2µM* | 12.7% | 17.8%
CC1CCCC(C2(O)C(=O)Nc3ccccc32)C1=O (centres undefined) | -5.8% | -11.9% | 1.78µM* | -32.8% | 4.5%
CC(=O)Nc1cc(Cl)c(N=Cc2ccc(O)cc2O)cc1Cl | -6.4% | -17.1% | 56.2µM* | -35.7% | 33.4%
CCC(=NCCCN1CCOCC1)c1c(O)n(Cc2ccccc2)c(=O)[nH]c1=O | -0.7% | 2.3% | 12.6µM* | 11.3% | 28.5%
CCCC(=O)NC(Oc1ccc(C(C)=O)cc1)C(Cl)(Cl)Cl (centres undefined) | -3.5% | 19.9% | 6.7% | -1.0% | 62.5%
CC1=NN(c2ccccc2)C(=O)C1/C=C1\C(=O)NC(=O)N(c2ccc(C)c(C)c2)C1=O (centres undefined) | -4.8%[11.4 µM] | -20.4% | 44.7µM* | ? | -13.8%
COc1ccc(N=Nc2c(O)[nH]c(=S)[nH]c2=O)cc1 | -22.4% | -26.9% | ? | -35.8% | -8.0%
FC(F)(F)C1=NC(C(F)(F)F)=NP(N2CCOCC2)(N2CCOCC2)=N1 | -4.7% | 8.5% | -3.5%[12.7 µM] | 5.3% | 44.4%
CC(=O)N1CC(=O)Nc2ccc(Cl)cc2C1c1ccc(F)cc1 (centres undefined) | -5.8% | -4.2% | -11.3% | -5.8% | 16.2%
CN1CCN(c2ccccc2NC(=O)c2ccc(-c3ccc(Cl)c(Cl)c3)o2)CC1 | 50.1µM* | 7.3% | 49.0% | -7.1% | -1.5%
O=C(COC(=O)c1cccnc1Cl)NCCc1ccc(F)cc1 | 0.0% | . | . | . | 46.1%
CCC(Sc1ccccc1)C(=O)OC1CC2CCC(C1)N2C (centres undefined) | . | -25.6% | -1.2%[59 µM] | . | .
CNC(=O)Oc1ccccc1C(=O)Nc1ccccc1 | . | 1.0% | 7.7%[12.7 µM] | . | .
Cc1ncc(CNC(=O)N(CCCl)N=O)c(N)n1 | -33.8% | -27.5% | 16.8µM*! | -10.0% | 24.0%
Ic1ccccc1CN[C@@H]1C2CCN(CC2)[C@@H]1C(c1ccccc1)c1ccccc1 | 17.8µM* | . | 1.58µM* | 39.8µM* | ?
SMILES | JMJD2A Tudor inh | Sfp PPTase inh | G9a block | BAZ2B block | HP1b chromo inh
O=C(CCC(=O)N1CC2C[C@@H](C1)Cn1c2cccc1=O)NCCc1ccccc1 | -16.3% | 17.0% | 7.9%[12.7 µM] | 8.1% | 13.1%
O=C(Cc1ccccc1)N1CCN(Cc2c[nH]c3ccccc23)CC1 | -11.2% | -0.2% | -12.3% | 1.2% | 33.8%
COc1cccc(-n2c(/C=C/c3cccc(C)c3)nc3ccccc3c2=O)c1 | -15.4% | . | 1.8%[59 µM] | -3.2% | 14.1%
CC(CO)NC(=O)C1C=C2c3cccc4[nH]cc(c34)CC2N(C)C1 (centres undefined) | . | 17.2% | 15.8µM* | . | .
NP(=O)(Oc1ccccc1)c1ccccc1 (centres undefined) | -20.1% | . | . | . | 17.0%
CCN1CCN(c2cc(N3CCCC3)c(F)cc2[N+](=O)[O-])CC1 | -33.6% | -12.8% | 44.7µM* | -37.7% | -13.5%
COC(=O)C1=C(c2ccc(S(C)(=O)=O)cc2)C[C@@H]2CC[C@H]1N2C(=O)N1CCC(C)CC1 | -6.4% | . | . | . | 44.0%
CN1C(=O)NC(=O)/C(=C/c2ccc(C(=O)O)cc2)C1=O | -11.0%[11.4 µM] | 44.7µM* | -42.0% | -16.7% | 43.1%
N#Cc1ccccc1NC(=O)c1cccn(Cc2ccccc2)c1=O | 6.2% | . | 0.8%[59 µM] | 2.0% | 33.5%
Cc1cc(=O)oc2cc(OCC(=O)N3CCN(C(C)c4ccccc4)CC3)c(Cl)cc12 (centres undefined) | -27.0% | . | -2.3%[12.7 µM] | 3.0% | 10.8%
CCC(CC)N1CCN(C(=O)Cc2ccccc2)CC1 | 3.16µM* | -7.4% | 11.2µM* | ? | ?
COc1ccc2c(c1)NP(=S)(Oc1ccccc1)N2 (centres undefined) | ? | 31.6µM* | 7.08µM* | ? | ?
CCCN1CCC[C@@H]2Cc3[nH]ncc3C[C@H]21 | -23.0% | -2.0% | 25.1µM*! | . | 7.9%
Cc1cccc(N2C(=O)NC(=O)/C(=C\c3cc(C)n(-c4sc5c(c4C#N)CCCC5)c3C)C2=O)c1C | ? | 35.5µM* | 15.8µM* | ? | -19.7%
CN1c2ccc([N+](=O)[O-])cc2CC2(C(=O)NC(=O)N(c3ccccc3)C2=O)C1c1ccccc1 (centres undefined) | -35.3% | 29.7% | -10.3%[59 µM] | -36.1% | -8.0%
CC(Cc1ccccc1)NC(=O)CCCCC(=O)NC(C)Cc1ccccc1 (centres undefined) | -15.2% | 10.2% | . | 7.6% | 41.3%
CC(C)c1ccc(CNC(=O)c2ccc(N3CCCC3)c(NC(=O)NCc3ccccc3)c2)cc1 | -23.2% | . | -2.2%[59 µM] | ? | 12.2%
CCOC(=O)C1CCN(/C=C2\C(=O)NC(=S)N(CC)C2=O)CC1 | -12.4% | 79.4µM* | -6.6% | -1.3% | 67.3%
CC1=NN(c2ccccc2)C(=O)/C1=C/c1c(O)[nH]c(=O)[nH]c1=O | -21.0% | 3.9% | 39.8µM* | ? | 25.3%
Cn1c(O)c(C=NCc2ccco2)c(=O)n(C)c1=O | -11.6% | -5.0% | 2.5% | 7.4% | 7.6%
CC(=O)Nc1cccc([As](=O)(c2cccc(NC(C)=O)c2)c2cccc(NC(C)=O)c2)c1 | -0.7% | 20.7% | 10.7% | 1.7% | 18.7%
CCCCCc1nc2c(c(=O)c3ccccc3n2C)c(=O)n1C1CCCCCC1 | -27.1% | 39.8µM* | -4.3% | -24.3% | 0.7%
COc1cc(/C=C2\C(=O)NC(=O)N(c3ccccc3)C2=O)cc(OC)c1OC | -24.7% | ? | ? | -36.7% | 17.7%
O=P(N1CC1)(N1CC1)N1CCc2ccccc21 | -31.0% | . | . | . | 24.3%
Clc1ccc2c(c1)C(c1ccccc1Cl)=NCc1nnc(N3CCN(CCOc4ccccc4)CC3)n1-2 | -30.8% | -22.6% | ? | 44.7µM* | -7.7%
O=C(O)c1nn(Cc2ccc(Cl)cc2Cl)c2ccccc12 | -10.3% | 4.8% | 2.24µM*! | 0.8% | 31.1%
CC(O)CN(CCN(CC(C)O)CC(C)O)CC(C)O (centres undefined) | . | 79.4µM* | 8.2%[12.7 µM] | . | .
CN(C)[C@H]1C(=O)C(C(N)=O)=C(O)[C@]2(O)C(=O)C3=C(O)c4c(O)cccc4[C@@](C)(O)[C@H]3C[C@@H]12 | . | -11.6% | 1.4%[21.5 µM] | . | .
